{
  "source": "PubChem BioAssay (EPA / NIEHS)",
  "note": "Activity calls are given as the source filed them. How the source made its calls: active means hit-call score of the fitted dose curve at least 0.9, where 1 is the maximum; inactive means score below 0.9.",
  "data": [
    {"tested_on": "SRY-box transcription factor 17 (SOX17) Protein Expression, Deisenroth Lab, SOX17 (gene 64321)", "assay": "CCTE_Deisenroth_DEVTOX-GLR_legacy_Sox17: (Legacy) CCTE's DevTox GLR-Endo Assay Evaluation of SRY-box transcription factor 17 (SOX17) Protein Expression, Deisenroth Lab (AID 2284341)", "conditions": "actives raise or lower the signal", "outline": "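Endoderm-differentiation readout in RUES2-GLR human pluripotent cells at 48 h, concentrations spanning 1 nM - 200 uM. Sox17-positive cells divided by total cell count; gain or loss relative to DMSO solvent control, n=4 experimental replicates.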", "values": [
      {"smiles": "O=C(O)c1cccnc1", "outcome": "inactive"},
      {"smiles": "O=C1NC(=O)C(c2ccccc2)(c2ccccc2)N1", "outcome": "inactive"},
      {"smiles": "CC(=O)CC(c1ccccc1)c1c(O)c2ccccc2oc1=O", "note": "(centres undefined)", "outcome": "inactive"},
      {"smiles": "Cc1cn([C@H]2C=C[C@@H](CO)O2)c(=O)[nH]c1=O", "outcome": "inactive"}
    ]}
  ]
}
